High-throughput results deposited in PubChem BioAssay by Sanford-Burnham Center for Chemical Genomics.
Neddylation inh = inhibitors of cullin neddylation, primary screen, biochemical, TR-FRET, uHTS, NAE and Ubc12; NEDD8-conjugating enzyme Ubc12 (Homo sapiens) + NEDD8-activating enzyme E1 regulatory …; inhibition, % at 25 µM; 360,000 compounds, 0.58% hits; in the data active means inhibition above about 36%
A3G deaminase = APOBEC3G DNA deaminase inhibitors, primary screen, biochemical, fluorescence, single-stranded DNA substrate, uHTS | DNA dC->dU-editing enzyme APOBEC-3G (Homo sapiens), Q9HC16 | 330,000 compounds, 0.28% hits | recombinant A3G, ssDNA deamination FAM/TAMRA fluorescence | inhibition, % at 20 µM;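 active means inhibition of at least 40% at 20 µM, with no more than 30% in the related APOBEC3A deaminase screen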
PfGluPho inh = PfG6PD enzyme inhibitors, primary screen, biochemical, fluorescence intensity, uHTS; 350,000 compounds, 0.78% hits; glucose-6-phosphate dehydrogenase-6-phosphogluconolactonase (Plasmodium falciparum 3D7); PfGluPho enzyme, NADPH resazurin-diaphorase fluorescence; inhibition, % at 20 µM;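 active means inhibition reaching at least a set limit at 20 µM in the primary screen, cut at about 59% in these data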
GC-A act = GC-A stimulated cGMP production enhancers – HEK293 GC-A cells, cGMP TR-FRET, EC30 ANP, primary screen; Atrial natriuretic peptide receptor 1 (Homo sapiens), P16066; 370,000 compounds, 0.14% hits; activation, % at 10 µM; 0% at EC30 ANP, 100% saturating ANP; in the data active means activation above about 40%
APOBEC3A inh = APOBEC3A ssDNA deaminase inhibitors, primary screen, selectivity assay for APOBEC3G inhibitor project, biochemical, FAM/TAMRA oligo cleavage fluorescence | DNA dC->dU-editing enzyme APOBEC-3A (Homo sapiens), P31941 | recombinant A3A, FAM/TAMRA ssDNA deamination fluorescence | inhibition, % at 20 µM | 330,000 compounds, 0.41% hits;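 active means at least 40% inhibition at 20 µM here, with at most 30% in a related deaminase screen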
NPR2 activator = human GC-B receptor activators, primary screen, HEK293 GC-B cells, cGMP TR-FRET, EC30 CNP; AID 1920062, 2024; 0% at EC30 CNP, 100% saturating CNP; activation, % at 10 µM; 370,000 compounds, 0.11% hits; Atrial natriuretic peptide receptor 2 (Homo sapiens), P20594;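 active means activation at 10 µM reaching about 35% in either raw or pattern-adjusted values, limit read from the data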
PfG6PD confirm = PfG6PD inhibitors, hit retest, confirmation, biochemical, fluorescence intensity, single concentration; shares compounds with PfGluPho inh; recombinant PfGluPho, NADPH-diaphorase-resazurin fluorescence; 2,400 compounds, 34% hits; inhibition, % at 20 µM;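 active means inhibition of at least 50% at 20 µM in any single replicate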
Diaphorase 10uM = diaphorase inhibitors and chemical oxidizers, confirmation, counter-screen for P. falciparum G6PD inhibitor project, biochemical, fluorescence intensity, 10 µM NADPH; shares compounds with PfGluPho inh; diaphorase-coupled resazurin reduction, NADPH 10 uM; inhibition, % at 20 µM; 820 compounds, 39% hits; AID 504862, 2011;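 active means average inhibition reaching 50% or more with the compound at 20 µM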;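 further: resorufin red fluorescence formed as diaphorase reduces resazurin using NADPH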
Diaphorase 30uM = diaphorase inhibitors and chemical oxidizers, confirmation, counter-screen for P. falciparum G6PD inhibitor project, biochemical, fluorescence intensity, 30 µM NADPH | shares compounds with PfGluPho inh | Diaphorase/resazurin coupled assay, resorufin fluorescence | inhibition, % at 20 µM | 820 compounds, 29% hits | AID 504863, 2011;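 active means inhibition averaging 50% or more, tested at 20 µM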
Of the large screens only hits and unclear results are named; the others gave an inactive call (follow-up assays come after a bar, where shown). Rows were chosen to be rich in hits. Some 2% of all compounds tested hit in one or more screens of this group.

CN(C)CCOC(=O)C1(c2ccccc2)CCCC1	none
Cc1ccc(C(=O)Nc2ccc(O)cc2C(=O)O)cc1	PfGluPho inh 65.5 | PfG6PD confirm inactive
C[n+]1c(-c2ccccc2)cc2c(=Cc3ccc([N+](=O)[O-])cc3)c3ccccc3n21	PfGluPho inh 76 (no result: A3G deaminase, APOBEC3A inh) | PfG6PD confirm 50 | Diaphorase 10uM inactive | Diaphorase 30uM inactive
COC(=O)[C@H]1C[C@@]2(C#N)c3ccccc3N(C(=O)OC(C)(C)C)[C@H]2N1C(=O)OC(C)(C)C	none (no result: Neddylation inh, A3G deaminase, PfGluPho inh, APOBEC3A inh)
Cc1ccc(C)c2c1cc(C)c1nnc(SCC(=O)c3cccs3)n12	PfGluPho inh 60 | PfG6PD confirm inactive
CN(C)c1ccc(C=c2c3ccccc3n3c2c2ccccc2[n+]3C)cc1	Neddylation inh 39, PfGluPho inh 89 (no result: A3G deaminase, APOBEC3A inh) | PfG6PD confirm 88 | Diaphorase 10uM inactive | Diaphorase 30uM inactive
CN(C)c1ccc(C=c2c3cc(O)ccc3n3c2cc(-c2ccccc2)[n+]3C)cc1	PfGluPho inh 83 (no result: A3G deaminase, APOBEC3A inh) | PfG6PD confirm 89 | Diaphorase 10uM inactive | Diaphorase 30uM inactive
CC(=O)N[C@@H]1C[C@@H]2O[C@H](CO)CC[C@@H]2O[C@@H]1CCc1ccc(-c2ccc(F)cc2)cc1	none (no result: Neddylation inh, A3G deaminase, PfGluPho inh, APOBEC3A inh)
O=C(OCc1cn(Cc2ccc(F)cc2F)nn1)N1CCCC1	none (no result: Neddylation inh, A3G deaminase, PfGluPho inh, APOBEC3A inh)
CN(Cc1ccco1)S(=O)(=O)c1nnc(NC(=O)c2cccc(Cl)c2)s1	PfGluPho inh 86.1 | PfG6PD confirm inactive
O=c1[nH]c2cc3c(cc2cc1CN(Cc1ccccc1)Cc1nnnn1Cc1ccco1)OCCO3	PfGluPho inh 76.2 (no result: A3G deaminase, APOBEC3A inh) | PfG6PD confirm inactive
CCCCc1c(-c2ccccc2OC)ncn1Cc1cccc(F)c1F	none (no result: Neddylation inh, A3G deaminase, PfGluPho inh, APOBEC3A inh)
Cn1c(SCC(=O)Nc2ccc3[nH]c(=O)[nH]c3c2)nnc1-c1ccccc1	none
Cc1ccc(C)c2c1cc(C)c1nnc(SCC(=O)NCc3ccc4c(c3)OCO4)n12	PfGluPho inh 94 | PfG6PD confirm 84 | Diaphorase 10uM 93 | Diaphorase 30uM 70
O=C1C=C(O)c2[nH]c(=O)ccc2C1=O	PfGluPho inh 69.1 (no result: A3G deaminase, APOBEC3A inh) | PfG6PD confirm inactive
CN1[C@@H](Cc2ccccc2)COc2cc(N3CCCC3)ccc2S1(=O)=O	none (no result: Neddylation inh, A3G deaminase, PfGluPho inh, APOBEC3A inh)
Cc1ccc(S(=O)(=O)N(CCCc2c(C)nc(N)[nH]c2=O)Cc2ccc([N+](=O)[O-])cc2)cc1	PfGluPho inh 62 (no result: A3G deaminase, APOBEC3A inh) | PfG6PD confirm inactive
